Experimental data from PubChem BioAssay (NCATS).
Several values for one entry are separate records, joined by “and”; a condition that tells them apart may be missing. Identical values can stand only once. Records with an inconclusive call do not appear. Activity calls are given as the source filed them. Unless noted, calls come from the whole dose curve; as a rule, active = well fitted activation curve with a large enough effect; inconclusive = small, poorly fitted or top-dose-only effect; inactive = flat fitted curve, though single readings scatter.

Assay: Confirmation and Secondary Assay for Modulators of Hemoglobin Beta Chain Splicing at IVS2 654 locus (AID 910);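 note: HeLa cells stably carrying EGFP split by mutant beta-globin IVS2-654 intron; per-well total GFP intensity by laser scanning cytometry after 2-day treatment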
Details: HeLa EGFP-654 splicing reporter, GFP fluorescence, 48 h; series mostly up to 46.1 µM
In short: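 Readout: per-well total peak green fluorescence (488 nm ex, 500–520 nm em) from objects 5–250 µm, reflecting correct splicing of an EGFP-654 reporter. Compounds were applied for 2 days at 37 °C to overnight-plated HeLa EGFP-654 cells; controls were DMSO and 500 nM IVS2-654 PNA.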
Note: % of control where 0% means no effect.

outcome, inactive:
CCOC(=O)C1=C[C@@]2(CC)CCCN3CCc4c(n1c1ccccc41)C32 (stereo partly drawn), CC1(C)C(=O)C=C[C@]2(C)C1CC(=O)[C@]1(C)C2CC[C@@]2(C)C(c3ccoc3)OC(=O)C3O[C@@]321 (stereo partly drawn), CN1C[C@H](C(=O)N[C@@]2(C)O[C@@]3(O)C4CCCN4C(=O)C(Cc4ccccc4)N3C2=O)C[C@H]2c3cccc4[nH]cc(c34)C[C@H]21 (stereo partly drawn), CCCCCC(=O)O[C@@]1(C(C)=O)CCC2C3CCC4=CC(=O)CC[C@@]4(C)C3CC[C@]21C (stereo partly drawn)

Assay: qHTS Assay for Identification of Small Molecule Agonists for Hypoxia Response Element Signaling Pathway (AID 914; active = well fitted activation curve with a large enough effect in the signal ratio, with a control signal flat, not every such curve was filed as active; the % refers to the signal ratio)
Details: ME-180 (cervical carcinoma) HRE-bla reporter, beta-lactamase ratio, CoCl2, 17 h; hits give high values
In short: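 Cells were plated overnight, pin-dosed with compound in a titration series, co-stimulated with EC50 CoCl2 and incubated 17 hours at 37 degrees Celsius. CCF4 substrate was then loaded, and AC50 values came from the 460nm/530nm ratio.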

activation, inactive:
C[C@H](c1ccccc1)N1C(=O)[C@H]2[C@@H]3[C@H](O)[C@H](O)CC(=O)[C@H]3CC[C@H]2C1=O 0.807%, c1ccc([C@H]2NCCc3c2[nH]c2ccccc32)cc1 -22.5%, COC(=O)C/C=C\[C@@H](C)[C@@H]1C=C[C@H](OC(C)=O)[C@H](COC(C)=O)O1 1.52%, CC(C)=CCC/C(C)=C/CO/N=C1/C[C@@H](O)[C@@H](O)[C@@H]2[C@@H]3C(=O)N(c4cccc(Oc5ccccc5)c4)C(=O)[C@H]3CC[C@@H]12 6.84%, CCN1C(=O)[C@H]2[C@H]3[C@H](O)[C@H](O)C/C(=N/OCc4ccccc4)[C@H]3CC[C@@H]2C1=O 7.18%, COc1ccc(COC(=O)N/N=C2/C[C@@H](O)[C@@H](O)[C@@H]3[C@@H]4C(=O)N(Cc5ccc6c(c5)OCO6)C(=O)[C@H]4CC[C@@H]23)cc1 0.811%, CC(C)C(=O)N[C@H]1CCCN1C(=O)/C=C\c1ccccc1 4.87%, C#CCCCO/N=C1/C[C@@H](O)[C@@H](O)[C@@H]2[C@@H]3C(=O)N(c4cccc(Oc5ccccc5)c4)C(=O)[C@H]3CC[C@@H]12 -6.82%, O=C(N/N=C1/C[C@@H](O)[C@@H](O)[C@@H]2[C@@H]3C(=O)N(c4cccc(Oc5ccccc5)c4)C(=O)[C@H]3CC[C@@H]12)OCc1ccccc1 -0.0366%, CCN1C(=O)[C@H]2[C@@H]3[C@H](O)[C@H](O)CC(=O)[C@H]3CC[C@H]2C1=O -3.64% and -8.67%, CO[C@H]1COC(=O)C/C=C\[C@H](C)COC(=O)[C@@H](OCc2ccccc2)/C=C\[C@@H]1C -11.2%, CC(C)[C@@H](OCc1ccccc1)[C@H](C)/C=N\OC[C@@H](C)[C@H](OCc1ccccc1)C(C)C -1.89%, O=C(N/N=C1/C[C@@H](O)[C@@H](O)[C@@H]2[C@@H]3C(=O)N(c4cccc(Oc5ccccc5)c4)C(=O)[C@H]3CC[C@H]12)OCc1ccccc1 9.49%, CCN1C(=O)[C@H]2[C@H]3[C@H](O)[C@H](O)C/C(=N/OCc4ccccc4)[C@@H]3CC[C@@H]2C1=O -12.3%, CC(C)CO/N=C1/C[C@@H](O)[C@@H](O)[C@@H]2[C@@H]3C(=O)N(C4CCCCC4)C(=O)[C@H]3CC[C@@H]12 -7.25%, Cc1ccc2nc3nc4ccc[nH]c4cc3c2c1 -21.2%, C/C(CCN1CCCc2nc(C)c(C)cc21)=N\O[C@@H](C)c1cn([C@@H]2COC[C@@H]2O)nn1 8.15%, O=C1C=C[C@@H](O)[C@H]2[C@@H]3C(=O)N(C[C@@H]4CCCO4)C(=O)[C@@H]3CC[C@H]12 -2.79%, CSCC[C@@H]1NC(=O)C/C=C\[C@@H](C)COC(=O)[C@H](C)COC1=O 5.76%, C/C(CCN1CCc2nc(-c3ccccc3)c(-c3ccccc3)cc2C1)=N\O[C@@H](C)c1cn([C@H](CO)Cc2ccccc2)nn1 -1.74% and -5.69%, CC(C)=CCC/C(C)=C/CO/N=C1/C[C@@H](O)[C@@H](O)[C@@H]2[C@@H]3C(=O)N(c4cccc(Oc5ccccc5)c4)C(=O)[C@H]3CC[C@H]12 7.14%, CO[C@H]1COC(=O)[C@@H](C)COC(=O)[C@H](C)NC(=O)C/C=C\[C@H]1C -4.15%, CC(C)CO/N=C1/C[C@@H](O)[C@@H](O)[C@@H]2[C@@H]3C(=O)N(C4CCCCC4)C(=O)[C@H]3CC[C@H]12 -3.43%, CC(C)[C@@H](OCc1ccccc1)[C@H](C)/C=N\OC[C@@H](O)[C@@H]1O[C@@H]2OC(C)(C)O[C@@H]2[C@H]1O 7%
